Screening data as filed in PubChem BioAssay.
This is a sample that favours compounds with a hit; in the whole collection about 7.9% have one here.
Shh pathway inh: blocks Sonic Hedgehog signaling; 2.1% of 22,000 active; AID 2313; Shh-LIGHT2 Gli-luciferase reporter, 30 h; inhibition, % (no concentration beside the values);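 active = mean inhibition across valid replicates above about 65%, limit read from the data; inconclusive = mean under the limit, yet half or more replicates past it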;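 note: pathway switched on by Shh-conditioned medium diluted 1 in 25 in low serum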
NOMO-1 viab: STK33 inhibitor candidate reducing NOMO-1 cell viability | NOMO-1 AML viability, CellTiter-Glo luminescence, 72 h | inhibition, % (no concentration beside the values) | 7.5% of 37,000 active; in the data active = inhibition above about 80%; inconclusive = no clear call, values can overlap the other calls
MITF inhib: blocks MITF activity | TRPM1 promoter luciferase, luminescence, 24 h | inhibition, % (no concentration beside the values) | 0.28% of 37,000 active | AID 2240; in the data active = inhibition above about 85%; inconclusive = no clear call, values can overlap the other calls; inactive = below about 68%;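 note: human melanocyte line stably carrying TRPM1 promoter luciferase reporter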
An asterisk follows results filed as active.

`CCOc1ccc(NC(=O)CSc2nc(C)nc3sc4c(c23)CCCC4)cc1` gave NOMO-1 viab 28.4 and MITF inhib 14.6.
Screening C[C@@H]1CN([C@@H](C)CO)C(=O)Cc2cc(NS(C)(=O)=O)ccc2O[C@@H]1CN(C)C(=O)Nc1ccc(F)cc1 returned NOMO-1 viab -12.8 and MITF inhib -1.5.
`COc1cc(NC(=O)Cn2nc(C(F)(F)F)c(Cl)c2C)cc(OC)c1OC` gave NOMO-1 viab 22.8 and MITF inhib -2.6.
`O=C(O)c1ccccc1Nc1nc(N2CCOCC2)nc(N2CCOCC2)n1` gave NOMO-1 viab 10.8 and MITF inhib -146.2.
`C/C1=C/CCC2=CC(OC2=O)C(C)(C)/C=C/C1=O` (stereo not given) gave Shh pathway inh -42.7, NOMO-1 viab 118.9* and MITF inhib 74.1.
C=C(CO)C(=O)O[C@H]1C[C@H]2C(=C)C[C@H](OC(=O)C(=C)CO)[C@H]3C(=C)C(=O)O[C@@H]3[C@H]2C1=C was read as Shh pathway inh -45.2, NOMO-1 viab 117.4* and MITF inhib 55.5.
For C[C@H](CO)N1C[C@H](C)[C@H](CN(C)Cc2ccc(C(=O)Nc3ccccc3N)cc2)Oc2ccc(NS(=O)(=O)c3ccccc3)cc2C1=O the results were NOMO-1 viab 109.1* and MITF inhib -5.4.
Cc1cc(-c2ccccc2)nc2c1/C(=N\O)CC(C)(C)C2 was read as Shh pathway inh -7.6, NOMO-1 viab 101.0* and MITF inhib -22.5.
`O=C(CCc1nc(-c2ccc(Cl)cc2)no1)N1CCOCC1` gave NOMO-1 viab 14.3 and MITF inhib -25.2.
O=C1Cc2c([nH]c3ccc(Br)cc23)-c2ccccc2N1 was read as Shh pathway inh -1.2, NOMO-1 viab 88.9* and MITF inhib -34.1.
Cc1c(NC(=O)CN(c2ccccc2F)S(C)(=O)=O)cccc1[N+](=O)[O-] was read as NOMO-1 viab 37.3 and MITF inhib -8.4.
`COc1cc(C[C@@]2(O)C(=O)OC[C@@H]2Cc2ccc(OC)c(OC)c2)ccc1O` gave Shh pathway inh 50.4, NOMO-1 viab 78.2 and MITF inhib 67.4.
O=C(CCCN1C(=O)c2ccccc2C1=O)Nc1ccc(Cl)cc1C(F)(F)F was read as NOMO-1 viab 20.8 and MITF inhib -13.4.
For COc1ccc(NC(=O)Nc2ccc3c(c2)CC(=O)N([C@H](C)CO)C[C@H](C)[C@H](CN(C)Cc2ccc(Cl)c(Cl)c2)O3)cc1 the results were Shh pathway inh 1.2, NOMO-1 viab 68.8 and MITF inhib -7.7.
Cc1ccc(C2CC(=O)c3cnc(NCCN4CCOCC4)nc3C2)cc1 (stereo not given) was read as NOMO-1 viab 20.9 and MITF inhib -5.7.
Cc1ccc(S(=O)(=O)N(C)C[C@@H]2Oc3ccc(NC(=O)Nc4ccc(C(F)(F)F)cc4)cc3C(=O)N([C@@H](C)CO)C[C@H]2C)cc1 was read as Shh pathway inh -7.7, NOMO-1 viab 75.3 and MITF inhib -2.4.
For CC1=CC(c2ccccc2)=C(C#N)C(=S)C1CC(=O)c1cccs1 (stereo not given) the results were Shh pathway inh 9.9, NOMO-1 viab 26.1 and MITF inhib -17.0.
Screening CC(C)(C)[C@H]1COC(CC2=N[C@@H](C(C)(C)C)CO2)=N1 returned Shh pathway inh -40.6, NOMO-1 viab 5.6 and MITF inhib -10.0.
O=S1(=O)N=C(N(CCO)c2ccc(Cl)cc2)c2ccccc21 was read as NOMO-1 viab -1.9 and MITF inhib 8.4.
For COc1cc(COc2cc(N)c(Cl)cc2C(=O)CCC2CCN(CCNS(C)(=O)=O)CC2)cc(OC)c1 the results were Shh pathway inh -47.2, NOMO-1 viab 143.1* and MITF inhib -8.6.
COC(=O)c1scc(C#N)c1N=CN(C)C was read as Shh pathway inh -23.4, NOMO-1 viab -7.6 and MITF inhib -0.7.
For C[C@@H]1CN([C@H](C)CO)C(=O)Cc2cc(NC(=O)Cc3cn(C)c4ccccc34)ccc2O[C@@H]1CN(C)Cc1ccc(Cl)c(Cl)c1 the results were Shh pathway inh -15.7, NOMO-1 viab 95.2* and MITF inhib 20.1.
`Cc1sc2nc3scc(CC(=O)NCCO)n3c(=O)c2c1C` gave NOMO-1 viab 30.6 and MITF inhib -25.9.
